The supplement of paper PMC6555819

How the values were obtained:
Test in all cases: PBM binding z-score (relative to random genomic background probes); higher = stronger binding; sequences stand for … in GC…GCGATTGACAGCGTAGAATGAAGG
[1] = system: RARb homodimer (NR concentration 270 nM)
Procedure, shortened: (§1)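 Ligand-free nuclear receptor dimers were applied to custom Agilent 4×180K protein-binding microarrays whose double-stranded probes carried direct-repeat seeds, single-nucleotide variants, half-site ablations and random human genomic background sequences in 34-nt variable regions. Incubation lasted 1 h. Binding z-scores were computed against the random background probes from regression-normalized fluorescence.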

[2] = system: RARg:RXRa (NR concentration 270 nM, RXRa partner concentration 90 nM)
Procedure, shortened: as §1

[3] = system: RARg homodimer (NR concentration 270 nM)
Procedure, shortened: as §1

[4] = system: RXRa DBDmut IVT, anti-RXR (DBD mutation: RXRa K156A/R161A, NR concentration 90 nM)
Procedure, shortened: as §1

[5] = system: RXRa homodimer (NR concentration 180 nM)
Procedure, shortened: as §1

[6] = system: THRa:RXRa (NR concentration 90 nM, RXRa partner concentration 90 nM)
Procedure, shortened: as §1

[7] = system: THRa homodimer (NR concentration 90 nM)
Procedure, shortened: as §1

[8] = system: VDR homodimer (NR concentration 270 nM)
Procedure, shortened: as §1

Sequence | PBM binding z-score [1] | PBM binding z-score [2] | PBM binding z-score [3] | PBM binding z-score [4] | PBM binding z-score [5] | PBM binding z-score [6] | PBM binding z-score [7] | PBM binding z-score [8]
TAGCCTGGGTCATTCAGGGGCCAGTATAGAAAGC | 2.55 | 6.03 | 3.76 | 1.25 | 3.24 | 3.34 | -0.502 | 0.911
GCTGCTAGGTCAATTGATGGTCAGCTAAAGCTCG | 2.95 | 4.28 | 4.03 | 1.37 | 1.95 | 2.22 | -0.157 | -0.476
ACTATAAGTTGACTTAGGGCAACCGATACGACGC | 1.03 | 1 | 1.11 | 0.718 | 0.692 | 2.4 | 0.322 | 0.647
CAAACTAGGTCTCGAAAGGTCAAAGTCGAATGAC | 4.49 | 5.71 | 5.18 | 1.18 | 6.53 | 3.97 | 1.2 | 2.67
TCTCGGAGGACACGAAGGTCATAGCTTTCCAGAG | 3.93 | 4.04 | 4.13 | 1.41 | 3.28 | 3.55 | 1.66 | 3.09
TCAATTAGTTGAAGGGCAACCGACGAGTCCGTTT | 1.28 | 0.369 | 0.258 | 1.02 | 0.562 | 0.164 | -0.267 | 1.42
GCATTTAGGTAATACAAGGTGAAAGTCCGATTGT | 1.06 | 0.319 | 0.48 | 0.617 | 0.375 | 3.89 | 1.59 | 0.0936
ACTAGTTGGTCAGCTGATGTCACACACAATTCGG | 1.06 | 0.65 | 1.08 | 0.494 | 0.485 | 1.29 | 0.161 | 0.144
TCATATAGGTAAACAGCTGAAAGTCCGTAAGTTA | 0.0749 | 0.25 | 0.0863 | 1.64 | 0.623 | 0.172 | -0.236 | 0.162
TCTTGTAGATCAAAGGTTAACAAAGCCGAAGCCT | 1.66 | 1.93 | 1.09 | 0.706 | 3.2 | 1.32 | -0.41 | -0.185
CCTTACGCGTCACTGACAGGTTATAGCATTTGGA | 0.655 | 0.439 | 0.151 | 1 | 0.414 | 0.506 | 0.512 | 0.287
TGTCAAAGTTCAAGGGTAACGTAAGTATCCACAC | 3.92 | 5.81 | 6.14 | 3.72 | 5.45 | 2.89 | 0.138 | 3.21
CAAACTAGGTCAAACGTCAAAGTCGAGCCAACCA | 2.99 | 4.6 | 4.53 | 2.28 | 4.16 | 3.13 | 0.831 | 1.04
AGAACGAGGGCTCGCTGAGTTGATAGCAGAGTAG | -1.22 | -0.312 | -0.258 | -0.292 | -0.132 | -0.509 | -0.958 | -0.176
ACTAGCAGGCCAAGTTTGGGTCACCCAAACAAAG | 2.48 | 2.88 | 2.18 | -0.623 | 1.45 | 2.96 | 1.36 | 0.196
TAAACAGGGTCAAAGGCCAGAGTACGAATGTCGA | 3.41 | 5.73 | 4.81 | 3.1 | 7.01 | 3.51 | 0.558 | 3.45
ACTAGTTGGTCAGCTGAGGACACACACAATTCGG | 1.64 | 1.18 | 1.82 | 0.558 | 0.282 | 4.7 | 4.2 | 0.259
GCGCGGAGGACAAGGTCAGAGCTTTGTCCGTAGA | 2.99 | 3.09 | 3.32 | 0.639 | 2.43 | 2.89 | 1.33 | 0.885
ATCTCTAGGTAAGACTCAGTTCTGTGAAGAACGC | 0.00747 | -0.271 | 0.0813 | 0.193 | -0.166 | 0.394 | 0.633 | 0.278

Sequence | PBM binding z-score [1] | PBM binding z-score [2] | PBM binding z-score [3] | PBM binding z-score [4] | PBM binding z-score [5] | PBM binding z-score [6] | PBM binding z-score [7] | PBM binding z-score [8]
TCGATTAGGTTACCAATGGGGCATTCAGCTTTCT | 1.09 | 1.39 | 0.551 | 1.2 | 0.573 | 0.894 | 0.0109 | -0.327
CCTACTTGGTCAAGGTCACACACGCTATAGGTAC | 4.57 | 4.56 | 4.86 | 2.17 | 4.71 | 4.06 | 4.41 | 3.28
ATATGTAGGTTTCATCCGGGTCATTCAGGCTATG | 2.53 | 1.62 | 0.901 | 1.35 | 2.07 | 3.22 | 2.18 | 3.21
CAAACTAGGTCAAGTGGTCAAAGTCCGCTTCCCG | 4.26 | 4.95 | 5.48 | 1.85 | 3.76 | 3.16 | 1.43 | 1.08
TCGAGTAGGATAGTCGGGGCATTCAGCCAACATA | -0.402 | -0.475 | -0.579 | 0.18 | -0.289 | 0.0302 | -0.471 | -0.497
CAAACTAGGTCACGAAAGGTCAAAGTAGAATGAC | 5.89 | 7.93 | 8.94 | 2.39 | 8.5 | 5.12 | 2.65 | 3.78
CCTTACGGGTCACTGATAGGTTATAGCATTTGGA | 3.34 | 5.65 | 4.89 | 1.85 | 5.48 | 2.74 | 0.24 | 1.17
TACACAGGGTCAAAGGCCAGAGTACGAATGTCGA | 3.22 | 5.65 | 5.36 | 3 | 7.62 | 3.5 | 0.79 | 3.23
ATATGTAGGTTAGCTGGGGTCATACAGACTAGGC | 3.9 | 4.36 | 3.32 | 1.64 | 6.14 | 5.18 | 3.83 | 4.09
GGAACGAGGGCATGTTGATAGCAGAGTTTGATGG | 1.11 | 0.813 | 1.38 | 2.25 | 0.438 | 1.1 | 0.428 | 1.6
TCGAGTAGGTTACCTATGGGGCATTCAGCTTTCT | 0.279 | 1.39 | 0.398 | 0.211 | 0.571 | 0.16 | -0.89 | -0.367
CGAACTAGGGCATGAGTTGATAGCAAATGCCGAT | 0.222 | 0.852 | 0.834 | 0.394 | 0.388 | 0.0506 | -0.493 | 0.329
ATCTCTTGGTAACCAAGTTCAGTGAATGCCGAAC | 1.4 | 0.23 | 0.417 | 1.2 | 0.509 | 0.819 | 0.000236 | 2.57
CAGCCTAGGTCAGCGCCAGTATAGGAGGAACGTT | 2.6 | 2.85 | 4.04 | 0.449 | 1.55 | 2.05 | 0.498 | -0.621
CCAACTAGGTCACGAAAGGTCAAAGTCGAATGAC | 6.02 | 8.03 | 8.57 | 2.76 | 8.76 | 5.44 | 2.87 | 3.88
CGTCCAAGGTCAGAGAGGTCTGTGAATGCCGAGT | 3.99 | 4.61 | 5.25 | 2.64 | 3.4 | 3.38 | 1.64 | 1.65
ATATCTAGGTTAAGGGTCATTCAGGTTGGTTCGC | 3.97 | 4.82 | 3.86 | 2.66 | 5.68 | 3.82 | 2.49 | 4.63
CCTCGGTGGACAGAAGGTCAGAGCTGTCCGCTTT | 2.87 | 2.3 | 1.99 | -0.526 | 1.84 | 1.89 | -0.379 | -0.538
ATCTCTAAGTAAAAGTTCAGTGAATCCCGAGGAT | 2.23 | 1.54 | 1.99 | 1.09 | 0.961 | 0.533 | -0.127 | 1.62

Sequence | PBM binding z-score [1] | PBM binding z-score [2] | PBM binding z-score [3] | PBM binding z-score [4] | PBM binding z-score [5] | PBM binding z-score [6] | PBM binding z-score [7] | PBM binding z-score [8]
CCTTACGGGTCACTCCAGGTAATAGCATCGGAGT | 2.75 | 4.2 | 4.02 | 1.48 | 4.32 | 4.97 | 0.347 | 1.19
ATATGTAGGTTAGCGGGTCATTCAGTTTGCGCAT | 2.65 | 2.83 | 2.37 | 1.42 | 2.77 | 2.06 | 1.08 | 2.76
TCTAGCAGGCCAGAGGGTCACTCTAGAGGTACGG | 2.57 | 2.42 | 1.97 | 0.248 | 2.34 | 1.4 | -0.529 | 0.422
CAAACTAGATCAAGAGGTCAAAGTCCGCTTCCCG | 4.71 | 4.84 | 3.96 | 1.69 | 5.73 | 3.93 | 1.67 | 3.23
CCGACTGGGGCATAGGGTTACCATAAGCCAGCCC | 0.968 | 1.34 | 0.885 | -1.32 | 1.21 | 0.957 | -0.244 | -1.05
AGAATGAGGTTATACGTCGATCAGGGAAGAAAGT | 0.644 | 1.73 | 0.993 | 1.69 | 2.07 | 2.01 | 0.495 | 0.866
TCTGATAGGTCAACGATGGTCAGCTAATCTGCTA | 3.94 | 5.15 | 5.89 | 1.21 | 4.73 | 3.1 | -0.296 | -0.032
CCTACTGGGCCCTCAGGTCATTGATATCAACGTT | 2 | 1.1 | 0.939 | -0.149 | 0.755 | 3 | 2.78 | 1.17
CTACCAAGGTGAACAAGATCGTTGATTACTATTC | 0.653 | 0.951 | 0.995 | 0.225 | 0.874 | 1.66 | 0.798 | -0.0814
TCATATAGGTAATACAGGTGAAAGACGGCATCTA | 0.66 | 0.945 | 0.86 | 1.52 | 1.38 | 0.85 | 0.434 | 0.471
TCTCGGAGGGCACGAAAGGTCAGAGCTCGACATC | 5.03 | 6.01 | 6.16 | 1.09 | 5.58 | 4.4 | 0.163 | 1.1
CGAACTAGGTCAGAAGAGGACAGTGAAGGATGAT | 2.53 | 2.68 | 3.66 | 0.392 | 1.03 | 4.34 | 0.406 | 0.275
CCAACTAGGTCATCCAGGACAGTGAATACATTGA | 3.44 | 3.88 | 4.83 | 2.49 | 2.77 | 3.79 | 2.61 | 2.63
CCGACTGGGGCAAAGCTTACCATACTCAGTACGA | -0.047 | 0.0271 | 0.339 | 0.525 | -0.115 | -0.341 | -0.519 | -0.448
CCTCGGACGACAGAAGGTCAGAGCTGTCCGCTTT | 3.09 | 2.54 | 2.68 | 0.306 | 1.98 | 1.57 | -0.117 | 0.204
CCTCGGAGTACAGAAGGTCAGAGCTGTCCGCTTT | 3.15 | 2.77 | 2.95 | 0.9 | 2.37 | 2.3 | 0.111 | 0.59
CCTAGTTCGTCAGGAGGTCACACACCGGATATGA | 4.54 | 6.37 | 4.42 | 3.1 | 4.83 | 3.92 | 2.68 | 4.2
TCTTGTAGATCAGCAAGTTAAGAAAGCTGGCCAA | -0.5 | -0.41 | -0.827 | 0.54 | -0.136 | -0.47 | -1.04 | -0.456
